Reference: PubChem BioAssay (NCI)
Compounds without any hit were thinned out: in the full panel of roughly 79,000, 15% have a hit. Activity calls are given as the source filed them. Cut-off read from the data, not from the text of the source: active = growth inhibition above about 70%; inactive = the rest.

Tests used:
[1] = NCI Yeast Anticancer Drug Screen. Data for the sgs1 strain (AID 173);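 note: 0% = growth of vehicle-only control cultures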; conditions: S. cerevisiae sgs1 mutant, hits give high values
Method in brief: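 Yeast mutant strains carrying defined defects in DNA damage repair or cell cycle control were exposed to test compounds. Growth inhibition was scored against vehicle-treated controls.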

[2] = NCI Yeast Anticancer Drug Screen. Data for the mlh1 rad18 strain (AID 175); conditions: S. cerevisiae mlh1 rad18 strain growth inhibition, hits give high values
Method in brief: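 Growth inhibition of the yeast strain was measured after compound exposure and expressed relative to vehicle-treated controls. The strain carries defined defects in DNA damage repair.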

[3] = NCI Yeast Anticancer Drug Screen. Data for the rad18 strain (AID 177); conditions: S. cerevisiae rad18 mutant growth inhibition, hits give high values
Method in brief: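 Yeast carrying a defined DNA damage repair alteration were exposed to compounds. Growth inhibition was expressed relative to vehicle-treated controls.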

[4] = NCI Yeast Anticancer Drug Screen. Data for the rad52 strain (AID 147);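 note: 0% = growth of vehicle-treated control cultures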; conditions: S. cerevisiae rad52 mutant growth inhibition, hits give high values
Method in brief: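 Yeast strain carrying a DNA damage repair alteration was exposed to test compounds. Growth inhibition was measured relative to vehicle-treated controls.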

[5] = NCI Yeast Anticancer Drug Screen. Data for the wt1 strain (AID 149);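 note: 0% = growth of vehicle-treated wt1 cultures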; conditions: S. cerevisiae wt1 strain (SPY 50644) growth inhibition, hits give high values
Method in brief: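 Vehicle-normalised growth inhibition; strain wt1; compound exposure.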

[6] = NCI Yeast Anticancer Drug Screen. Data for the rad50EPP+ strain (AID 151);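 note: 0% = growth of vehicle-treated control cultures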; conditions: S. cerevisiae rad50 mutant strain, hits give high values
Method in brief: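 Yeast strain carrying rad50 alteration (rad50EPP+) exposed to compounds; growth inhibition measured relative to vehicle-treated controls.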

[7] = NCI Yeast Anticancer Drug Screen. Data for the rad50 strain (AID 155);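 note: 0% = growth of vehicle-only cultures of the same strain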; conditions: S. cerevisiae rad50 strain growth inhibition, hits give high values
Method in brief: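 A DNA repair-deficient yeast mutant serves as the test organism; compound-induced growth inhibition is calculated against vehicle-treated cells.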

[8] = NCI Yeast Anticancer Drug Screen. Data for the mec2-1 strain (AID 157); conditions: S. cerevisiae mec2-1 strain, hits give high values
Method in brief: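 mec2-1 yeast strain, carrying an alteration in DNA damage repair or cell cycle control, was exposed to compounds; growth inhibition was measured relative to vehicle-treated controls.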

[9] = NCI Yeast Anticancer Drug Screen. Data for the rad14 strain (AID 159);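 note: 0% = growth of vehicle-treated control cultures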; conditions: S. cerevisiae rad14 strain growth inhibition, hits give high values
Method in brief: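 Vehicle-treated cultures served as the baseline for growth inhibition of a DNA repair-mutant yeast strain exposed to each compound.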

[10] = NCI Yeast Anticancer Drug Screen. Data for the CLN2oe strain (AID 163);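 note: 0% = growth of vehicle-only control cultures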; conditions: S. cerevisiae CLN2oe strain, hits give high values
Method in brief: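 Yeast cells carrying a defined cell-cycle control alteration were exposed to test compounds. Growth inhibition was scored against vehicle-treated control cultures.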

[11] = NCI Yeast Anticancer Drug Screen. Data for the cln2 rad14 strain (AID 165);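 note: 0% = growth equal to vehicle treated cultures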; conditions: S. cerevisiae cln2 rad14 strain, hits give high values
Method in brief: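 Yeast carrying cln2 and rad14 alterations (cell cycle control and DNA damage repair) were exposed to compounds. Growth inhibition was measured against vehicle-treated controls.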

[12] = NCI Yeast Anticancer Drug Screen. Data for the bub3 strain (AID 167); conditions: S. cerevisiae bub3 mutant strain, hits give high values
Method in brief: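 Inhibition values come from growth of compound-treated mutant yeast normalised to vehicle-treated controls.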

[13] = NCI Yeast Anticancer Drug Screen. Data for the mlh1 strain (AID 171);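 note: 0% = growth of vehicle-treated control cultures of the same strain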; conditions: S. cerevisiae mlh1 strain growth inhibition, hits give high values
Method in brief: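 Yeast carrying a defined genetic alteration in DNA damage repair or cell cycle control were exposed to test compounds. Growth inhibition was measured relative to vehicle-treated controls.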

[14] = NCI Yeast Anticancer Drug Screen. Data for the sgs1 mgt1 strain (AID 161);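 note: 0% = growth of cultures given vehicle only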; conditions: S. cerevisiae sgs1 mgt1 strain, hits give high values
Method in brief: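 Growth of a repair-deficient yeast mutant was monitored after compound treatment and expressed as inhibition relative to vehicle-treated cultures.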

[15] = NCI Yeast Anticancer Drug Screen. Data for the wt2 strain (AID 169);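 note: 0% = growth of vehicle-treated yeast cultures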; conditions: S. cerevisiae wt2 strain growth inhibition, hits give high values
Method in brief: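 Yeast cells were exposed to test compounds, and growth inhibition was measured relative to vehicle-treated controls.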

[16] = at 5.0 µM (retest, dose inferred, filed as 0.5)
[17] = at 50.0 µM (retest, dose inferred, filed as 5.0)

Measured: growth inhibition

COCCCN(Cc1cc(OC)c(OC)c(OC)c1)C(=S)Nc1cccc(Cl)c1
inactive: [1]; at 1.2 µM -20% | [1]; at 3.7 µM -22% | [1]; at 11.0 µM -21% | [1]; at 33.0 µM -16% | [1]; at 100.0 µM 36% | [2]; [16] 46% | [2]; [17] 67% | [2]; at 50.0 µM 19.2% | [3]; at 1.2 µM -17% | [3]; at 3.7 µM -25% | [3]; at 11.0 µM -17% | [3]; at 33.0 µM -15% | [3]; at 100.0 µM 27%

O=C1NC(c2c(Cl)cccc2Cl)Nc2ccccc21 (centres undefined)
active: [4]; at 33.0 µM 75% | [4]; at 100.0 µM 95% | [5]; at 100.0 µM 91% | [7]; [16] 86% | [7]; at 33.0 µM 72% | [7]; [17] 100% | [7]; at 50.0 µM 83.7% | [7]; at 100.0 µM 91% | [8]; [16] 92% | [8]; [17] 100% | [8]; at 50.0 µM 83.7% | [8]; at 100.0 µM 94% | [9]; at 100.0 µM 89% | [10]; at 100.0 µM 93% | [11]; [17] 90% | [12]; at 33.0 µM 78% | [12]; [17] 87% | [12]; at 100.0 µM 94% | [13]; at 100.0 µM 87% | [1]; at 100.0 µM 88% | [2]; [16] 71% | [2]; [17] 100% | [2]; at 50.0 µM 84.5%
inactive: [4]; at 1.2 µM 9% | [4]; at 3.7 µM 9% | [4]; at 11.0 µM 12% | [5]; at 1.2 µM -25% | [5]; at 3.7 µM -26% | [5]; at 11.0 µM -22% | [5]; at 33.0 µM 52% | [6]; at 1.2 µM -12% | [6]; at 3.7 µM -21% | [6]; at 11.0 µM -18% | [6]; at 33.0 µM -14% | [6]; at 100.0 µM 6% | [7]; at 1.2 µM 12% | [7]; at 3.7 µM 4% | [7]; at 11.0 µM 10% | [8]; at 1.2 µM -1% | [8]; at 3.7 µM -9% | [8]; at 11.0 µM -9% | [8]; at 33.0 µM 63% | [9]; at 1.2 µM -44% | [9]; at 3.7 µM -32% | [9]; at 11.0 µM -28% | [9]; at 33.0 µM 58% | [10]; at 1.2 µM 14% | [10]; at 3.7 µM 2% | [10]; at 11.0 µM -7% | [10]; at 33.0 µM 54% | [11]; [16] 12% | [12]; at 1.2 µM 4% | [12]; at 3.7 µM 15% | [12]; [16] -1% | [12]; at 11.0 µM 16% | [13]; at 1.2 µM -35% | [13]; at 3.7 µM -29% | [13]; at 11.0 µM -40% | [13]; at 33.0 µM 35% | [1]; at 1.2 µM -27% | [1]; at 3.7 µM -33% | [1]; at 11.0 µM -25% | [1]; at 33.0 µM 41%

O=[N+]([O-])c1c(/C=N/Nc2ccccc2)oc(-c2ccc3c(c2)OCO3)c1-c1ccc2c(c1)OCO2
active: [4]; at 100.0 µM 88% | [7]; [16] 88% | [7]; [17] 88% | [7]; at 50.0 µM 80.3% | [7]; at 100.0 µM 86% | [8]; at 50.0 µM 88.2% | [8]; at 100.0 µM 81% | [14]; [16] 87% | [14]; [17] 87% | [14]; at 50.0 µM 83% | [10]; at 100.0 µM 77% | [11]; at 50.0 µM 86.8% | [12]; at 50.0 µM 82.5% | [15]; at 100.0 µM 88% | [13]; at 100.0 µM 73% | [1]; at 100.0 µM 89% | [2]; at 50.0 µM 84.2% | [3]; at 100.0 µM 87%
inactive: [4]; at 1.2 µM 0% | [4]; at 3.7 µM 6% | [4]; at 11.0 µM 20% | [4]; at 33.0 µM 67% | [5]; at 1.2 µM -1% | [5]; at 3.7 µM 0% | [5]; at 11.0 µM -1% | [5]; at 33.0 µM 19% | [5]; at 100.0 µM 62% | [6]; at 1.2 µM -4% | [6]; at 3.7 µM 1% | [6]; at 11.0 µM 11% | [6]; at 33.0 µM 31% | [6]; at 100.0 µM 46% | [7]; at 1.2 µM -1% | [7]; at 3.7 µM 2% | [7]; at 11.0 µM 7% | [7]; at 33.0 µM 56% | [8]; at 1.2 µM 0% | [8]; at 3.7 µM 0% | [8]; [16] 8% | [8]; at 11.0 µM 8% | [8]; at 33.0 µM 37% | [8]; [17] 8% | [10]; at 1.2 µM -1% | [10]; at 3.7 µM 4% | [10]; at 11.0 µM 9% | [10]; at 33.0 µM 46% | [11]; [16] -17% | [11]; [17] -17% | [12]; at 1.2 µM -9% | [12]; at 3.7 µM -8% | [12]; [16] -21% | [12]; at 11.0 µM 8% | [12]; at 33.0 µM 39% | [12]; [17] -21% | [12]; at 100.0 µM 60% | [15]; at 1.2 µM 0% | [15]; at 3.7 µM 1% | [15]; at 11.0 µM 5% | [15]; at 33.0 µM 44% | [13]; at 1.2 µM -3% | [13]; at 3.7 µM -2% | [13]; at 11.0 µM 3% | [13]; at 33.0 µM 36% | [1]; at 1.2 µM -2% | [1]; at 3.7 µM -2% | [1]; at 11.0 µM 7% | [1]; at 33.0 µM 65% | [2]; [16] 38% | [2]; [17] 38% | [3]; at 1.2 µM -8% | [3]; at 3.7 µM -5% | [3]; at 11.0 µM 8% | [3]; at 33.0 µM 69%
